Measured values published in PubChem BioAssay (Tox21).
“And” between values parts separate entries of the source, which are not always exact repeats. Equal entries are not always repeated. Records with an inconclusive call do not appear. Entries that show only a call come without a potency. The source made the active and inactive calls. Calls come from the whole dose curve; as a rule, active = well fitted cell-killing curve with a large enough effect in the repeat runs; inconclusive = weak or mixed curves, or effect the other way; inactive = no such curve, though single readings can be large or run the other way.

Assay: qHTS assay to identify small molecule antagonists of the glucocorticoid receptor (GR) signaling pathway - cell viability counter screen (AID 720693); note: nearly all actives have a fitted effect of over 55% in size
Conditions: GR-bla HeLa viability, CellTiter-Glo luminescence, 18 h, with 5 nM dexamethasone present; series mostly up to 58.5 µM
Source text: National Center for Advancing Translational Sciences [NCATS]
NIH Chemical Genomics Center [NCGC]
U.S. Environmental Protection Agency [EPA]
National Institutes of Environmental Health Sciences [NIEHS]
National Toxicology Program [NTP]
U.S. Food and Drug Administration [FDA]
The Glucocorticoid receptor (GR) is one of the members of the nuclear receptor family of ligand-dependent transcription factors. GR plays a critical role in carbohydrate, protein and lipid metabolisms and programmed cell death. CellSensor GR-bla HeLa cell line (Invitrogen) contains a beta-lactamase reporter gene under the control of the glucocorticoid response element stably integrated into HeLa cells, a cervical cancer cell line that expresses glucocorticoid receptor. The activation of the reporter gene under culture conditions can be detected by fluorescence intensity. This cell line has been used to screen the Tox21 10K compound library and to identify the compounds that inhibit the GR signaling. The cytotoxicity of the Tox21 compound library against the GR-bla HeLa cell line was tested in parallel by measuring the cell viability using CellTiter-Glo assay in the same wells.
Tox21 Assay Protocol Summary:
The GR-bla HeLa cells were dispensed at 1500 cells/5 ul/well in 1536-well black wall/clear bottom plates using a Multidrop Combi (ThermoFisher Scientific, Waltham, MA) dispenser. After the assay plates were incubated at a 37 C/5% CO2 incubator for 4 hours, 23 nL of compounds dissolved in DMSO, positive controls or DMSO only was transferred to the assay plate by a pintool station (Kalypsys, San Diego, CA), followed by addition of 1 uL of dexamethasone (5 nM, final concentration in the well). The plates were incubated at 37 C for 18 hours. After 1 uL of LiveBLAzerTM B/G FRET substrate was added using a Flying Reagent Dispenser (Aurora Discovery, San Diego, CA), the plates were incubated at room temperature (RT) for 2 hours, and fluorescence intensity was measured by an Envision plate reader (PerkinElmer, Shelton, CT). After measurement of bla assay, 3 ul CellTiter-Glo (Promega, Madison, WI) was added to measure the cytotoxicity and the plates were then incubated at RT for 30 min. The luminescence was measured using a ViewLux (Perkin Elmer) plate reader.
Potency is the fitted concentration of half-maximal effect.

Structure (SMILES)	Potency
CC(C(O)c1ccccc1)N(C)CCOC(c1ccccc1)c1ccccc1 (stereo not given)	inactive
CC(C)c1ccc(O)c(C(C)C)c1	inactive
CCCCCCCCCCCCCOP(=O)(O)O	inactive
CCCCCCOc1cc(C)c(O)c(C)c1C	49.6 µM (active)
O=C1NCCN1CCN1CCC(c2cn(-c3ccc(F)cc3)c3ccc(Cl)cc23)CC1	23.9 µM (active)
NC(=O)c1ccccc1N	inactive
CCCCCCC(C)OC(=O)COc1nc(F)c(Cl)c(N)c1Cl (stereo not given)	inactive
C1CC(COCC2CO2)CCC1COCC1CO1 (stereo not given)	inactive
CCN(CC)CCCN(c1ccccc1)C1Cc2ccccc2C1	23.9 µM (active)
COC(=O)CC(C)CCC=C(C)C (stereo not given)	inactive
C=CC(C)(CCC=C(C)C)OC(=O)/C=C/c1ccccc1 (stereo not given)	inactive
CN(Cc1cc(Br)cc(Br)c1N)C1CCCCC1	inactive
CCCCCCC(C)Nc1ccc(Nc2ccccc2)cc1 (stereo not given)	49 µM (active)
C/C=C/C=N/NC(=O)c1ccncc1	inactive
O=C1OC(OC(=O)c2cccnc2Nc2cccc(C(F)(F)F)c2)c2ccccc21 (stereo not given)	inactive
CCCCCCCC/C=C/CCCOC(C)=O	inactive
O=C(Oc1ccccc1)c1cccc(C(=O)Oc2ccccc2)c1	inactive
CCN=c1cc2oc3cc(NCC)c(C)cc3c(-c3ccccc3C(=O)OCC)c-2cc1C	21.8 µM (active) and 21.9 µM (active)
CN1[C@@H]2CC[C@@H]1CC(OC(=O)C(CO)c1ccccc1)C2 (stereo not given in full)	inactive
CCCCCCCCCCCCCC[n+]1ccccc1	13.8 µM (active)

Structure (SMILES)	Potency
C[C@H]1O[C@@H](O[C@H]2[C@@H](O)C[C@H](O[C@H]3[C@@H](O)C[C@H](O[C@H]4CC[C@@]5(C)[C@H](CC[C@@H]6[C@@H]5C[C@@H](O)[C@]5(C)[C@@H](C7=CC(=O)OC7)CC[C@]65O)C4)O[C@@H]3C)O[C@@H]2C)C[C@H](O)[C@@H]1O	535 nM (active) and 97.8 nM (active) and 193 nM (active)
C[C@@]12C(=O)OC(=O)[C@]1(C)C1CCC2O1	1.29 µM (active)
C=C(C)C(=O)OCCC[Si](Cl)(Cl)Cl	inactive
CC1CCCNC1 (stereo not given)	inactive
NC(=O)C(=O)N/N=C/c1ccc([N+](=O)[O-])o1	inactive
CNCC[C@H](Oc1cccc2ccccc12)c1cccs1	inactive
CCCCCCCC/C=C\CCCCCCCC(=O)N(C)CC(=O)O	49 µM (active)
Cc1cccc(C)c1NC(=O)CN1CCN(CCCC(c2ccc(F)cc2)c2ccc(F)cc2)CC1	inactive
CCN(CC)CCNc1ccc(CO)c2sc3ccccc3c(=O)c12	inactive
O=C(O)CCCCCCC(=O)O	inactive
Cc1oc(-c2ccccc2)nc1CCOc1ccc(C[C@H](Nc2ccccc2C(=O)c2ccccc2)C(=O)O)cc1	38.9 µM (active)
CC(=O)Oc1ccc(C2(c3ccc(OC(C)=O)cc3)C(=O)Nc3ccccc32)cc1	inactive
CCCCC(CC)COC(=O)c1ccc(O)cc1 (stereo not given)	43.5 µM (active)
Nc1ccc2cc3ccc(N)cc3nc2c1	19 µM (active)
COc1ccccc1OCCNCC(O)COc1cccc2[nH]c3ccccc3c12 (stereo not given)	inactive
Cc1cc(Nc2ccc(O)cc2)ccc1N	inactive
Oc1c(Br)cc(Br)c2cccnc12	inactive
CCCCCCOc1ccc(O)cc1	inactive
CCN(CC)CCOC(=O)C1(C2CCCCC2)CCCCC1	inactive
Cc1occc1SSc1ccoc1C	inactive
